Source: PubChem BioAssay
Hits are enriched below; roughly 7.4% of the tested compounds scored in any of these assays.
TSHR agonist: TSH receptor (human) agonism. P16473. HEK293-CNG-TSHR cells (CNG channel as cAMP sensor), membrane potential dye, cAMP. Potency, µM (top dose mostly 57.1 µM), for inactives: at the top dose activation, usual class: activators. actives 0.48% (n = 73,000). AID 926; active = well fitted activation curve with a large enough effect in the main read-out, with a control signal flat, not every such curve was filed as active; inconclusive = small, poorly fitted or top-dose-only effect, or a change in a side signal; inactive = no such curve, though single readings can be large or run the other way; % of control where 0% means no effect;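 also: the control signal comes from parental cells without the receptor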
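HEK 293 cells stably expressing TSHR and a modified CNG channel, with CNG-only parental cells as counterscreen, were preloaded 60 min at room temperature with membrane potential dye containing 100 uM RO 20-1724. Compound exposure was 30 min, and depolarization was read as fluorescence at 590 nm.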
Tau fil binding: tau filament binding. P10636. recombinant tau filaments, thioflavin S fluorescence, 15 h; filaments grown with octadecylsulfate alongside compound. Potency, µM (highest dose often 57.1 µM), without a hit: top-dose activity change, negative = inhibition. actives 2% (n = 71,000). AID 596;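 also: % is scaled to controls: 0 for no effect and ±100 for the full control effect; actives lower thioflavin S fluorescence by blocking filaments or displacing dye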
Target sequence (P10636 whole entry, looked up): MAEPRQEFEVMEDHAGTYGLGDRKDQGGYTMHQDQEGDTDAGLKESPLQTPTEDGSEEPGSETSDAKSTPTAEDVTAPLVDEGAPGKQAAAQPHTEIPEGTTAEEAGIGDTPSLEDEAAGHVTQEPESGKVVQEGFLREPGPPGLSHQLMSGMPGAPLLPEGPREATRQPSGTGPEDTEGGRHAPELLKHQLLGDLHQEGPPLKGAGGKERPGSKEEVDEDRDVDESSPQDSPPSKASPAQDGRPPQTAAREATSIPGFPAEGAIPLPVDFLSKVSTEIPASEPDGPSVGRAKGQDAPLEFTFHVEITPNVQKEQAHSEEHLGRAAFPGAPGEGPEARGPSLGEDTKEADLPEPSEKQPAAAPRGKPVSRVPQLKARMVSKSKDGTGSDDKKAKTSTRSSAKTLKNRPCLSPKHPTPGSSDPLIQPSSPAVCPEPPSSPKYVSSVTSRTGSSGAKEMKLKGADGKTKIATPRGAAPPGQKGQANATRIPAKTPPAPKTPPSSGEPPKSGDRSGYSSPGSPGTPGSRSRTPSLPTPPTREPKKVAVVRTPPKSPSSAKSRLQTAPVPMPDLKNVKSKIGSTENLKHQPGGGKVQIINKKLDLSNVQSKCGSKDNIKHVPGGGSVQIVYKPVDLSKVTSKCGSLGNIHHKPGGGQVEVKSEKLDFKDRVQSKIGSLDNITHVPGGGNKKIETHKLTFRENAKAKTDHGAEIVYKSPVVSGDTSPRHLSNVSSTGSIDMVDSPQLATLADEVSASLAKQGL
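Recombinant tau protein (human, 1 uM final) plus 30 uM ODS in HEPES pH 7.4 with NaCl, DTT and thioflavine S. Compound present from the start; fluorescence at 510 nm after 15 h, 37 C.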
HEK293 cAMP cs: counter-screen for TSHR agonists: cAMP increase in parental HEK293. actives 2.5% (n = 73,000). Potency, µM (top dose mostly 57.1 µM), for the others: at the highest dose activation, actives largely listed as activators. AID 938. parental HEK293 CNG cAMP sensor, membrane potential fluorescence; also: % of control where 0% means no effect; nearly all actives have a fitted effect of over 55% in size
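Counterscreen for endogenous-receptor signalling: CNG-channel HEK 293 cells report cAMP rise by membrane depolarization. After 60 min dye equilibration with 100 uM RO 20-1724, compounds incubated 30 min before bottom-read fluorescence at 590 nm.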
ERK AVP block: vasopressin-driven ERK pathway inhibition. HEK293-V1b, vasopressin-stimulated pERK AlphaScreen. actives 0.99% (n = 72,000). Potency, µM (doses to about 57.5 µM), for inactives: top-dose activity, negative = inhibition, actives largely listed as inhibitors. AID 995; also: % is scaled to controls: 0 for no effect and ±100 for the full control effect; nearly all actives have a fitted effect of over 55% in size
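Overnight-seeded V1b-HEK293 cells in 1% FBS got compound, then vasopressin (25 nM final, 5 min, 37C), then lysis buffer. AlphaScreen detection of phospho-ERK; activity normalized to basal and full-stimulation controls.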
CRE Fsk mod: CRE-bla signaling modulation under forskolin stimulation; actives 2.5% (n = 71,000); AID 662; Potency, µM (series often up to 38.2 µM), inactives show at the highest dose activity change, negative = inhibition, hits mostly activators; CHO CRE-bla reporter (cAMP response element driving beta-lactamase), forskolin EC10, beta-lactamase ratio; active = well fitted activation curve with a large enough effect in the signal ratio, with a control signal flat, not every such curve was filed as active; inconclusive = small, poorly fitted or top-dose-only effect, or effect the other way, or a change in a side signal; the % refers to the signal ratio; also: % of control where 0% means no effect
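Titrated compounds plus EC10 NKH 477 on CHO CRE-bla cells, 3 h, 37 °C. CCF4, 2 h RT. Ratio 460/530 nm → AC50.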
* hit, by the source's call; i = inactive; u = inconclusive; x = no result shown; [ ] = remark or other dose. Unless noted, calls follow the shape of the dose curve; as a rule, active = well fitted curve in the direction sought with a large enough effect; inconclusive = small, poorly fitted or top-dose-only effect, or another doubt; inactive = no such curve, though single readings can be large; an effect the other way counts as inactive or inconclusive. Potency is read from the fitted curve at half-maximal effect.

SMILES | TSHR agonist | Tau fil binding | HEK293 cAMP cs | ERK AVP block | CRE Fsk mod
O=C(O)CC[C@]1(C(=O)O)CCC(=O)c2ccccc21 | 1.5%[11.4 µM] | -2.8%[11.4 µM] | 10.2%[11.4 µM] | 19.7%[11.5 µM] | 11.9%[7.6 µM]
CCN(CC)CCCC(C)NC(=O)c1ccc(-n2c(=O)c(=O)[nH]c3ccccc32)cc1 (configuration not stated) | 5.5% | x | 4.6% | x | x
c1coc(CNc2ncnc3c2oc2ccccc23)c1 | 8.3% | 2.6% | 28.3% | u | u
CN(C)c1ncc2nc(-c3cccs3)c(=O)n(-c3ccccc3)c2n1 | -4.5% | i | -10.4% | -18.2% | u
CCOC(=O)N1CCN(Cc2cc(=O)oc3ccc4ccccc4c23)CC1 | u | 7.1% | 25.1µM* | -3.4% | 6.2%
CCc1cccc(Nc2cc(C)nc3ncnn23)c1 | u | 15.4% | u | -2.2% | 26.0%
CN(Cc1ccco1)c1ncncc1-c1cccc(NS(C)(=O)=O)c1 | u | 9.4% | u | -1.8% | -3.9%
CCOC(=O)c1cc2c(=O)n3ccccc3nc2n(Cc2ccc(Cl)cc2)c1=N | 0.5% | 0.501µM* | -29.9% | -12.8% | u
COc1ccc(CN(C(=O)CN2C(=O)C(C)Oc3ccccc32)C2CCCC2)c(OC)c1 (configuration not stated) | u | 7.8% | 25.1µM* | -17.7% | 17.3%
Oc1cc(O)c2c(c1)O[C@H](c1ccc(O)c(O)c1)[C@@H](O)[C@@H]2c1c(O)cc(O)c2c1O[C@@H](c1ccc(O)c(O)c1)[C@H](O)C2 | -3.6%[11.4 µM] | 2.5%[11.4 µM] | 13.4%[11.4 µM] | -18.7%[11.5 µM] | 1.4%[7.6 µM]
COc1ccc(NC(=O)c2c(OC)cccc2OC)c(OC)c1 | -1.4% | 15.8µM* | -5.3% | -11.4% | 6.1%
CN(C)c1ccc(NC(=O)c2cc3c(=O)n4ccccc4nc3n2C)cc1 | -4.2% | -83.8% | -20.3% | 4.9% | 10µM*
FC(F)(F)c1ccccc1-c1ccc2ncnc(NCc3cccnc3)c2c1 | u | 5.0% | u | -22.9% | u
COC(=O)[C@@]1(Cc2ccccc2)[C@H]2c3cc(C(=O)N4CCCC4)n(CC4CC4)c3C[C@H]2CN1C(=O)c1ccccc1 | u | 5.7% | 2µM* | -14.5% | -15.0%
CCCn1c(-c2ccc(F)cc2)nc2c(NCCCN(C)C)nc(C)nc21 | u | 2.9% | 25.1µM* | 0.0% | 9.5%
CCCc1cc2c(c(=O)o1)C(O)C1OC1C2=O (configuration not stated) | -11.2%[11.4 µM] | x | -6.0%[11.4 µM] | 23.0%[11.5 µM] | x
COC(=O)[C@@]1(Cc2ccccc2)[C@H]2c3cc(C(=O)N4CCCC4)n(CCSCCO)c3C[C@H]2CN1C(=O)c1ccccc1 | u | 6.0% | u | -13.5% | u
Fc1cccc(Cl)c1CSc1nnc(COc2cccc3cccnc23)o1 | u | 14.2% | 25.1µM* | u | 18.3%
COCCNc1nc(-c2ccccc2CN(C)C)nc2ccccc12 | u | 7.2% | u | -9.6% | u
CC(=O)NCc1nc2ccccc2n1Cc1ccccc1C | 2.1% | -8.4% | 5.1% | x | -10.8%
CCOC(=O)c1oc2ccccc2c1NC(=O)COC | 5.8% | 5.0% | 28.4% | -20.2% | u
N#Cc1cc2ccccc2nc1SCC(=O)Nc1ccc(S(=O)(=O)N2CCCC2)cc1 | u | 15.8µM* | u | 3.2% | -1.1%
COC(=O)C1=C(C)N(Cc2ccccc2)C2=C3C(=O)N(C)C(=O)C3[C@@](O)(C(=O)OC)C(=O)N2C1c1ccccc1 (some centres not stated) | u | x | 3.0%[11.4 µM] | 0.8%[11.5 µM] | x
COc1ccc(N2CCN(C(=O)C(C)(C)Oc3ccc(Cl)cc3)CC2)cc1 | -5.7% | 12.6µM* | 6.4% | u | -16.0%
NC[C@@H]1O[C@H](c2ccccc2)Cc2c1ccc(O)c2O | 5.9% | -8.8% | -7.8% | -14.2% | -7.5%
C=CCC1C=CC(Oc2ccc(F)cc2C)C(CO)O1 (configuration not stated) | 1.2%[11.4 µM] | x | 1.0%[11.4 µM] | 8.2%[11.5 µM] | x
Cc1cc(C)n2c(Br)c(CSc3nc4ccccc4o3)nc2n1 | x | 24.2% | 39.6% | u | 6.31µM*
